# According to PubChem BioAssay:
# Active and inactive are the calls of the source. Unless noted, how the calls were made is not given here.
# Tests used:
# [1] = test system: Wnt5a (protein binding on small-molecule microarray); experiment: small molecules binding Wnt5a protein – biophysical, small-molecule microarray, 635/667 nm fluorescence, primary screen (AID 1142); conditions: 635 nm fluorescence, higher = more signal;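 further: fluorescence read at 667 nm with signal to noise per printed feature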
# [2] = ATP-based viability of Huh7 replicon cells – cell-based, CellTiter-Glo luminescence, basal, 48 h, cytotoxicity control for HCV replication inhibitor project, primary screen (AID 1143); conditions: higher = more signal, called active from +8 up or from −8 down;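 further: Huh7 hepatoma cells carrying a hepatitis C replication reporter with no stimulus; test concentration not given here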
# [3] = Pseudomonas biofilm growth suppression – PAO1 strain, BacTiter-Glo luminescence, LB-PBS, primary screen (AID 1144); conditions: P. aeruginosa PAO1 biofilm, 12 h, higher = more signal
# [4] = basal CRE-LacZ reporter activity in PC12 – cell-based, unstimulated, primary screen (AID 1145); conditions: no forskolin, luminescence, 4.5 h, higher = more signal, called active from +8 up or from −8 down
# [5] = forskolin-driven CRE-LacZ activity in PC12 – cell-based, CRE-LacZ reporter, forskolin-stimulated, primary screen (AID 1146); conditions: luminescence, 4.5 h, higher = more signal, called active from +8 up or from −8 down;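 further: PC12 cells with 6xCRE LacZ reporter stimulated by forskolin 10 µM; beta-galactosidase reporter signal reflecting CREB driven transcription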
# [6] = target: Streptavidin (Streptomyces avidinii) (UniProt P22629); experiment: compounds binding control protein streptavidin – biophysical, small-molecule microarray, 635/667 nm fluorescence, artefact control for SMM compound annotation, primary screen (AID 1147); conditions: higher = more signal;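 further: signal reflects streptavidin binding to arrayed compounds as a control protein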
# [7] = probe aInhba binding on compound microarray – biochemical, small-molecule microarray, 635/667 nm fluorescence, primary screen (AID 1148); conditions: higher = more signal;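 further: score merges 667nm spot fluorescence with signal-to-noise for antibody binding to printed compounds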
# Torsin-1A (Homo sapiens) [8] = target: Torsin-1A (Homo sapiens) (UniProt O14656); experiment: TOR1A wild-type binding on microarray – cell lysate, small-molecule microarray, lysate, 635/667 nm, primary screen (AID 1149); conditions: COS7 hTOR1A-WT lysate, 635 nm fluorescence, higher = more signal
# Torsin-1A (Homo sapiens) [9] = target: Torsin-1A (Homo sapiens) (UniProt O14656); experiment: torsin A mutant lysate binding on microarrays – cell lysate, small-molecule microarray, COS7 lysate, 635/667 nm fluorescence, primary screen (AID 1150); conditions: COS7 hTOR1A mutant lysate, 635 nm fluorescence, higher = more signal;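 further: score pools 667 nm emission and signal to noise measuring lysate protein binding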
# [10] = test system: Sonic hedgehog protein (Shh); experiment: Sonic hedgehog microarray binding compounds – biochemical, small-molecule microarray, 635/667 nm fluorescence, primary screen (AID 1151); conditions: 635 nm fluorescence, higher = more signal;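 further: Shh protein binding to compounds spotted on small-molecule microarray slides; score combines spot fluorescence intensity with signal-to-noise across triplicate slides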
# [11] = optical density shifts of acrAB sulA E. coli – strain DRC41, OD650, 48 h, E. coli filamentation inducer project, primary screen (AID 1152); conditions: higher = more signal, called active from +8 up or from −8 down;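 further: E. coli MC1000 strain DRC41 lacking acrAB efflux pump and sulA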
# [12] = probe aLefty1 binding on compound microarray – biochemical, small-molecule microarray, 635/667 nm fluorescence, primary screen (AID 1153); conditions: higher = more signal;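 further: score merges spot fluorescence with signal-to-noise ratio from the scanned slide images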
# [13] = plasmodial surface anion channel blockers, osmotic lysis – cell-based, P. falciparum Indochina, OD700, 1 h, primary screen (AID 1154); conditions: P. falciparum Indochina infected RBC osmotic lysis, higher = more signal, called active from +8 up or from −8 down
# [14] = plasmodial surface anion channel blockers, osmotic lysis – cell-based, P. falciparum Indochina, OD700, 2 h, primary screen (AID 1155);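 further: lysis reports solute entry through the parasite surface anion channel PSAC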; conditions: P. falciparum Indochina infected erythrocytes, higher = more signal, called active from +8 up or from −8 down
# [15] = changes in parasitized red cell lysis, either direction – P. falciparum Indochina, OD700, 3 h, PSAC antagonist project, primary screen (AID 1156); conditions: P. falciparum-infected erythrocytes, osmotic lysis, higher = more signal, called active from +8 up or from −8 down
# [16] = plasmodial surface anion channel blockers, osmotic lysis – cell-based, P. falciparum Indochina, OD700, 18 h, primary screen (AID 1157); conditions: P. falciparum Indochina infected erythrocytes, osmotic lysis OD700, 18 h; higher = more signal, called active from +8 up or from −8 down
# [17] = S6 kinase pathway phospho-S6 level changes – cell-based, A549, cytoblot, luminescence, serum-stimulated, primary screen (AID 1158); conditions: 5 h, higher = more signal;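 further: serum-stimulated A549 lung adenocarcinoma cells; signal is phosphorylated S6 detected by cytoblot immunostaining with HRP secondary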
# [18] = target: NADPH oxidase 2 (Homo sapiens) (UniProt P04839); experiment: compounds shifting NOX2 Amplex Red fluorescence – cell-based, HEK293-NOX2, PMA-stimulated, NOX inhibitor project, primary screen (AID 1159); conditions: 45 min, higher = more signal, called active from +8 up or from −8 down; further: test concentration not given here
# [19] = target: NADPH oxidase 4 (Homo sapiens) (UniProt Q9NPH5); experiment: compounds shifting NOX4 Amplex Red fluorescence – cell-based, HEK293-NOX4, tetracycline-induced, NOX inhibitor project, primary screen (AID 1160); conditions: HEK293-NOX4, Amplex Red H2O2 fluorescence, 45 min; higher = more signal, called active from +8 up or from −8 down
# [20] = target: NADPH oxidase 5 (Homo sapiens) (UniProt Q96PH1); experiment: compounds shifting NOX5 Amplex Red fluorescence – cell-based, HEK293-NOX5, NOX inhibitor project, primary screen (AID 1161); conditions: HEK293-NOX5, ionomycin, 45 min, higher = more signal
# Sequence of NADPH oxidase 5 (Homo sapiens) (Q96PH1 whole entry, looked up): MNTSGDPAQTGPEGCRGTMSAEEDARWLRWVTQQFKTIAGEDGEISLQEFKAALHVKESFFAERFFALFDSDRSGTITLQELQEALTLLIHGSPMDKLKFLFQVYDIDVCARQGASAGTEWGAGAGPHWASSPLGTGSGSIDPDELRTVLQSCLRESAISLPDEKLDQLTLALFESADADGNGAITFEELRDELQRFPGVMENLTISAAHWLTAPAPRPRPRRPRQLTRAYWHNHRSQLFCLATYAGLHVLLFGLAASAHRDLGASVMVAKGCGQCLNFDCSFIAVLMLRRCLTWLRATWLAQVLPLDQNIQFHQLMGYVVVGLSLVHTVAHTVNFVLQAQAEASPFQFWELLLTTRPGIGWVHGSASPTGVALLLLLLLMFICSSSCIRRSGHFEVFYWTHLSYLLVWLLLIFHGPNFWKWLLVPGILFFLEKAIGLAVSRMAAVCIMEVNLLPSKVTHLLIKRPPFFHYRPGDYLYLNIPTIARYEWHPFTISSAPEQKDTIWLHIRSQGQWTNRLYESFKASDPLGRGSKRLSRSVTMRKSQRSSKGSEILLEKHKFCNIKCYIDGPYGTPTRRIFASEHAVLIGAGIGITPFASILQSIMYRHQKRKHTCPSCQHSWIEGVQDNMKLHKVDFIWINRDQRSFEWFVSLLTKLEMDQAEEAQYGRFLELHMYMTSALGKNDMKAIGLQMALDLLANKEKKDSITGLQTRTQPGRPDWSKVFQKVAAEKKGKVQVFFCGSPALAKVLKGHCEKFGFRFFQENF
# Sequence of NADPH oxidase 4 (Homo sapiens) (Q9NPH5 whole entry, looked up): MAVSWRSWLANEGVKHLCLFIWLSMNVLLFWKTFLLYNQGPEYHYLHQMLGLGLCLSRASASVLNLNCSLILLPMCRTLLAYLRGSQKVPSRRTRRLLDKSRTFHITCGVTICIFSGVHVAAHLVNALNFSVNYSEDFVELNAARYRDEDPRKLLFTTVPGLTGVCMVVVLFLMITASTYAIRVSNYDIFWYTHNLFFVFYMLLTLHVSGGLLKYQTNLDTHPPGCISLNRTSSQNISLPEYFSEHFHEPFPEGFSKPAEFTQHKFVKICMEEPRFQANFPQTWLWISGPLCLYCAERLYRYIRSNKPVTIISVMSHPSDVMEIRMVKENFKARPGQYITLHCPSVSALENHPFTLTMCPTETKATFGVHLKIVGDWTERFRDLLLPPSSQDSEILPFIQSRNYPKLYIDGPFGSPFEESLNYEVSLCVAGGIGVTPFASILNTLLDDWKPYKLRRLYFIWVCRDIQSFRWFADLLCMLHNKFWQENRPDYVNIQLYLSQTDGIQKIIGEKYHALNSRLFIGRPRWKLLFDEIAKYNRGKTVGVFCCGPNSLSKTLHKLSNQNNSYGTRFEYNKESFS
# Sequence of Torsin-1A (Homo sapiens) (O14656 whole entry, looked up): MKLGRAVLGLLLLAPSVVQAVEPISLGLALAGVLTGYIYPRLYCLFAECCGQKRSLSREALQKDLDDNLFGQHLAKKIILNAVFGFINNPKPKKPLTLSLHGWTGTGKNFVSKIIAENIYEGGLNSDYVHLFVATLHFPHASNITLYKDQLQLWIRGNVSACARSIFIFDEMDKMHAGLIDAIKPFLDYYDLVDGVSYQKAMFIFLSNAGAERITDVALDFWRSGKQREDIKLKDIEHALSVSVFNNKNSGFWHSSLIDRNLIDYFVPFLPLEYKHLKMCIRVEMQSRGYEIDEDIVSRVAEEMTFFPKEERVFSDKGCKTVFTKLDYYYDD
# Sequence of Streptavidin (Streptomyces avidinii) (P22629 whole entry, looked up): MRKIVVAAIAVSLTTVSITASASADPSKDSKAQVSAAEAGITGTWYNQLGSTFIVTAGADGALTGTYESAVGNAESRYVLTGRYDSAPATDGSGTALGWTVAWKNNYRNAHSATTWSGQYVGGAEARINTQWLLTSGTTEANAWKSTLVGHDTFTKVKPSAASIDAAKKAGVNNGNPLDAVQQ
# Sequence of NADPH oxidase 2 (Homo sapiens) (P04839 whole entry, looked up): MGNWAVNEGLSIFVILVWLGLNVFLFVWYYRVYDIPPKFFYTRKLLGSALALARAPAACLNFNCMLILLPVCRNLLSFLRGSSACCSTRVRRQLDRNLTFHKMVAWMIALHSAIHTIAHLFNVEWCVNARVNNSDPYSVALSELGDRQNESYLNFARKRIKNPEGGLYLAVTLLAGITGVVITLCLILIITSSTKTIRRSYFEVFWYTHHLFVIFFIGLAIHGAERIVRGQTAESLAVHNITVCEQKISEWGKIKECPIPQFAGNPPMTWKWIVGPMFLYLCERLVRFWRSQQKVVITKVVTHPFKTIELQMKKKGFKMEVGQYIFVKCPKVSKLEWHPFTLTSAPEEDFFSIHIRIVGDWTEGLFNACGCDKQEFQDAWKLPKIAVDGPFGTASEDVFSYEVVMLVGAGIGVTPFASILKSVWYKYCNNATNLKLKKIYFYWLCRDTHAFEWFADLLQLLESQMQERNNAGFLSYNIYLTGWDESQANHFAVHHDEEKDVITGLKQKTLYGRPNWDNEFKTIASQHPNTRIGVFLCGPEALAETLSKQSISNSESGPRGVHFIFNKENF
SMILES,composite z-score [1],z-score [2],z-score [3],z-score [4],z-score [5],composite z-score [6],composite z-score [7],composite z-score (Torsin-1A (Homo sapiens) [8]),composite z-score (Torsin-1A (Homo sapiens) [9]),composite z-score [10],z-score [11],composite z-score [12],z-score [13],z-score [14],z-score [15],z-score [16],z-score [17],z-score [18],z-score [19],z-score [20]
COCC1=C2[C@@H](CCc3ccccc3)OB(O)C[C@@H]2[C@@H]2C(=O)C=CC(=O)[C@@H]2C1,0.0021,-1.9 (inactive),0.353 (inactive),19.2 (active),22.8 (active),0.55,0.0212,0.246,0.292,0.963,-0.204 (inactive),-0.0386,2.09 (inactive),-0.122 (inactive),-0.623 (inactive),-0.0621 (inactive),0.154,-0.109 (inactive),-0.383 (inactive),1.01
C=CCC(OC(C)=O)[C@@H]1[C@@H](N(Cc2ccc(-c3ccccc3)cc2)C(=O)Cc2ccc(F)cc2)c2cc(OCCCO)ccc2N1C(=O)Cc1ccc(OC)cc1 (stereo not given in full),0.205,0.145 (inactive),0.729 (inactive),1.25 (inactive),1.1 (inactive),0.586,-0.128,0.106,-0.751,0.164,0.246 (inactive),0.106,3.94 (inactive),0.477 (inactive),-0.407 (inactive),0.259 (inactive),-0.152,0.0982 (inactive),0.675 (inactive),1.67
COCCOC(=O)N1C(=O)[C@@]2(c3cc(C#CC4=CCCCC4)ccc31)[C@H](c1ccccc1OCCO)N1[C@H](c3ccccc3)[C@H](c3ccccc3)OC(=O)[C@H]1[C@@H]2C(=O)N1CCCCCCC1,0.582,-4.01 (inactive),0.727 (inactive),-0.402 (inactive),0.207 (inactive),0.342,-0.584,0.931,0.156,0.755,-1.05 (inactive),-0.999,-0.606 (inactive),1.1 (inactive),-0.56 (inactive),0.442 (inactive),-0.56,0.962 (inactive),-1.22 (inactive),0.545
COC(=O)C1=CC(CCCO)=CC(C2CC2)N(C)C=C1C(=O)OC (stereo not given),0.0676,-2.82 (inactive),-1.59 (inactive),-0.581 (inactive),0.214 (inactive),-0.326,-0.152,0.564,0.289,-0.526,1.22 (inactive),-0.35,0.731 (inactive),-0.59 (inactive),0.482 (inactive),-1.41 (inactive),1.83,-0.463 (inactive),-0.122 (inactive),0.663
C=CCC(OC(C)=O)[C@@H]1[C@@H](N(Cc2cc3ccccc3o2)C(=O)c2ccc(C)cc2)c2cc(OCCCO)ccc2N1C(=O)Cc1ccc(OC)cc1 (stereo not given in full),0.525,-0.102 (inactive),-0.491 (inactive),0.558 (inactive),-0.409 (inactive),1.57,-0.0044,-0.28,0.0194,0.809,1.72 (inactive),0.25,1.19 (inactive),0.794 (inactive),-0.528 (inactive),0.211 (inactive),-0.0745,0.391 (inactive),0.652 (inactive),1.72
[N-]=[N+]=NCc1ccccc1[C@H]1OC(c2ccc(OCCCO)cc2)=N[C@@]1(CCS(=O)(=O)c1ccccc1)C(=O)N1CCCCC1,0.526,-1.56 (inactive),-0.705 (inactive),0.0219 (inactive),-0.709 (inactive),1.72,0.211,0.827,1.28,0.155,-0.193 (inactive),0.666,25.6 (active),9.69 (active),3.2 (inactive),1.5 (inactive),0.515,0.0197 (inactive),1.56 (inactive),1.63
CC(C)C(CO)N1C(=O)[C@@H]2C3C(=O)OCCC/C=C\[C@H]3OC23C=CCN(C(C)(C)C)C(=O)[C@@H]13 (stereo not given in full),-0.0407,-0.162 (inactive),1.19 (inactive),-0.0778 (inactive),-0.205 (inactive),-0.542,-0.231,0.16,0.3,0.5,-0.69 (inactive),-0.142,0.502 (inactive),0.488 (inactive),0.441 (inactive),0.478 (inactive),-0.668,1.57 (inactive),0.339 (inactive),2.34
CC(C)N1CC=CC23O[C@@H]4C=CCOC(=O)[C@@H]4[C@H]2C(=O)N(CCCO)[C@@H]3C1=O (stereo not given in full),-0.26,-5.24 (inactive),-2.47 (inactive),-1.31 (inactive),-0.931 (inactive),-0.941,-0.182,1.12,0.874,-0.182,2.97 (inactive),-0.14,1.08 (inactive),0.0983 (inactive),0.976 (inactive),-0.137 (inactive),1.89,0.0484 (inactive),-1.52 (inactive),-1.36
